Reference: PubChem BioAssay (EPA / NIEHS)
Where “and” joins values, the source holds several entries; their conditions need not be identical. Identical values can stand only once. Results filed as inconclusive are left out. Calls of active or inactive are those of the source. How the source made its calls, unless noted: active means hit-call score of the fitted dose curve at least 0.9, where 1 is the maximum; inconclusive means response in the unintended direction; inactive means score below 0.9.

What was measured:
[1] = target: human Acetylcholinesterase (AChE), ACHE (gene 43) (UniProt P22303); assay: NVS_ENZ_hAChE: NovaScreen (NVS) Enzymatic Assay for human Acetylcholinesterase (AChE) (AID 2283129)
Summary of the method: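 Actives from a duplicate single-point screen (25 uM) were followed up in concentration series. Enzyme activity read by absorbance (colorimetric) 0.33 hour after dosing, cell-free, normalized to DMSO, with loss of signal scored.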

Caspase-1 (Homo sapiens) = Caspase-1 (Homo sapiens) (UniProt P29466); assay: NVS_ENZ_hCASP1: NovaScreen (NVS) Enzymatic Assay for human Caspase 1 (CASP1) (AID 2283132)
Caspase-1 (Homo sapiens), sequence (P29466 whole entry, looked up): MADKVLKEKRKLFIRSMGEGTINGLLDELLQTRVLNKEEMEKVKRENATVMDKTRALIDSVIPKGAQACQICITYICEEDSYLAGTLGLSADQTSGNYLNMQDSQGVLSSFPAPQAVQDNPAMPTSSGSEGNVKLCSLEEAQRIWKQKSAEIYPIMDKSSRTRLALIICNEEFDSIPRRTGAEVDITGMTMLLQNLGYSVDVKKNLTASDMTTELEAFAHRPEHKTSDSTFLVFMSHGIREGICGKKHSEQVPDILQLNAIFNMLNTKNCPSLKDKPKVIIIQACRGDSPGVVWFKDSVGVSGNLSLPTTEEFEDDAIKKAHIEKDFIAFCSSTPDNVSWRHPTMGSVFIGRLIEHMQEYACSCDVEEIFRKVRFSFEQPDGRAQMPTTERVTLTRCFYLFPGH
Summary of the method: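 Compounds were first tested in duplicate at 25 uM, with follow-up concentration series up to 50 uM. The bacterially expressed enzyme was read by fluorescence at 1 h post-dosing. Signal loss versus DMSO baseline indicates reduced enzyme activity.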

[2] = target: human Caspase 10 (CASP10), CASP10 (gene 843) (UniProt Q92851); assay: NVS_ENZ_hCASP10: NovaScreen (NVS) Enzymatic Assay for human Caspase 10 (CASP10) (AID 2283133)
Summary of the method: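 Fluorescence-intensity enzyme read-out of E. coli-expressed CASP10 activity, 1 h after compound. Single-point duplicates at 25 uM preceded concentration-response testing (top 50 uM) of hits; inhibition expressed as signal loss versus DMSO.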

[3] = target: human Caspase 2 (CASP2), CASP2 (gene 835) (UniProt P42575); assay: NVS_ENZ_hCASP2: NovaScreen (NVS) Enzymatic Assay for human Caspase 2 (CASP2) (AID 2283135)
human Caspase 2 (CASP2), CASP2 (gene 835), sequence (P42575 whole entry, looked up): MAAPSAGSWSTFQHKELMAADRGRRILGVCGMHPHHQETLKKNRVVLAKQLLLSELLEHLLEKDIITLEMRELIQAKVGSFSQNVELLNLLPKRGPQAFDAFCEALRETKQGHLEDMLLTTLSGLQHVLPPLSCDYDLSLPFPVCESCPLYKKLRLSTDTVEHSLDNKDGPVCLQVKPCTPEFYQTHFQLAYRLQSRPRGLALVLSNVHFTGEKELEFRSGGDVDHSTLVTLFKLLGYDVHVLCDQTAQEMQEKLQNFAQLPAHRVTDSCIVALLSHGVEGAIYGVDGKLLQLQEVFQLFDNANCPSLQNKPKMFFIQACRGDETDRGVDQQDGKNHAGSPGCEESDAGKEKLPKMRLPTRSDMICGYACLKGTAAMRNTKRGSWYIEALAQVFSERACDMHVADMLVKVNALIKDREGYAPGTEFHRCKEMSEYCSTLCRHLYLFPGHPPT
Summary of the method: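 Single-point duplicate testing at 25 uM preceded concentration series topping at 50 uM. Activity of the recombinant E. coli-derived protease was followed by fluorescent substrate cleavage 1 h post-dosing, relative to DMSO.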

[4] = target: human Aurora Kinase A - serine/threonine-protein Kinase 6 (AurA), AURKA (gene 6790) (UniProt O14965); assay: NVS_ENZ_hAurA: NovaScreen (NVS) Enzymatic Assay for human Aurora Kinase A - serine/threonine-protein Kinase 6 (AurA) (AID 2283142)
human Aurora Kinase A - serine/threonine-protein Kinase 6 (AurA), AURKA (gene 6790), sequence (O14965 whole entry, looked up): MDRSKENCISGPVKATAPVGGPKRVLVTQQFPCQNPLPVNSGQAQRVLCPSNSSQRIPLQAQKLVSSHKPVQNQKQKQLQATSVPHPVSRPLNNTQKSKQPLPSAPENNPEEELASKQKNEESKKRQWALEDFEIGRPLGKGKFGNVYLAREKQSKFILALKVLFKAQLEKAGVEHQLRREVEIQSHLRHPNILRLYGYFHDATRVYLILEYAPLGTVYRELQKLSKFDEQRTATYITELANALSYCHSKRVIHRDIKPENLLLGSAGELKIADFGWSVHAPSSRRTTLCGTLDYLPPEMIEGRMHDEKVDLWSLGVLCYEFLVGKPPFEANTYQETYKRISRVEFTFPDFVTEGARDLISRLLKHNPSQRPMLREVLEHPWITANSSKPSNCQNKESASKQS
Summary of the method: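 Recombinant human AurA activity read by fluorescence after mobility-shift separation of product from substrate; 1 hour incubation. Chemicals first run in duplicate at 25 uM, then concentration series to 50 uM if over threshold; fitted relative to DMSO.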

[5] = target: human Fibroblast Growth Factor Receptor 1 (FGFR1), FGFR1 (gene 2260) (UniProt P11362); assay: NVS_ENZ_hFGFR1: NovaScreen (NVS) Enzymatic Assay for human Fibroblast Growth Factor Receptor 1 (FGFR1) (AID 2283159);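 on AC50: hits lower the signal so potencies describe inhibitors of the kinase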
human Fibroblast Growth Factor Receptor 1 (FGFR1), FGFR1 (gene 2260), sequence (P11362 whole entry, looked up): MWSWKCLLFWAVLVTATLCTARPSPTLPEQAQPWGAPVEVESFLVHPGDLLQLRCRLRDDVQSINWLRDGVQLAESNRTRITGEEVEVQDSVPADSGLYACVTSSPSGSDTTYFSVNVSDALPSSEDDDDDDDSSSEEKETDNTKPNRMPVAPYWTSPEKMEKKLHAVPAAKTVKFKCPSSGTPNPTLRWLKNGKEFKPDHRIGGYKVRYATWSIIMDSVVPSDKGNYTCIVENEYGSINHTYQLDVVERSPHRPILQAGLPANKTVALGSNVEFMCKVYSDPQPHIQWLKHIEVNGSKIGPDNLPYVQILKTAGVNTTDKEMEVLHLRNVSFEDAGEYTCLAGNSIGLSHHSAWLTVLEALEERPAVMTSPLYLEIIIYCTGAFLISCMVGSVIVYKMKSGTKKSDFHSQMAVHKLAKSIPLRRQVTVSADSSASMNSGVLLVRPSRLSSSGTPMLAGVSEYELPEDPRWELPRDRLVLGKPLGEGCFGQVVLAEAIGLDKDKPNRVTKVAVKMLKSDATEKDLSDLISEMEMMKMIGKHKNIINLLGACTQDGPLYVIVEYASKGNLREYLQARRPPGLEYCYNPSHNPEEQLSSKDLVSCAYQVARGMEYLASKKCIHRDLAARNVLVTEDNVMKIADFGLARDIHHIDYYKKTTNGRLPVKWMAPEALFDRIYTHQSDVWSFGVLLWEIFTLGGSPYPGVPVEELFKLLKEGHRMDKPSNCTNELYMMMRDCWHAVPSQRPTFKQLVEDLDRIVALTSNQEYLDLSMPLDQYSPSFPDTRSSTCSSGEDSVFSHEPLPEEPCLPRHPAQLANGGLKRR
Summary of the method: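 Cell-free recombinant kinase with fluorescent substrate, product separated by electrophoretic mobility shift; read 1 hour after dosing, loss of signal relative to DMSO. Initial screen in duplicate at 25 uM, actives followed in concentration series.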

[6] = target: human Mitogen-Activated Protein Kinase 1 (MAPK 1), MAPK1 (gene 5594) (UniProt P28482); assay: NVS_ENZ_hMAPK1: NovaScreen (NVS) Enzymatic Assay for human Mitogen-Activated Protein Kinase 1 (MAPK 1) (AID 2283175)
Summary of the method: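 Cell-free recombinant human MAPK1 enzymatic assay, fluorescence/electrophoretic mobility shift read at 1 h; loss of signal vs DMSO. Primary screen in duplicate at 25 uM; actives (e.g. ≥30% inhibition) run as concentration-response up to 50 uM.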

[7] = target: human MET Proto-Oncogene, Receptor Tyrosine Kinase (MET), MET (gene 4233) (UniProt P08581); assay: NVS_ENZ_hMet: NovaScreen (NVS) Enzymatic Assay for human MET Proto-Oncogene, Receptor Tyrosine Kinase (MET) (AID 2283180)
Summary of the method: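 Hits from a 25 uM duplicate screen were retested in concentration series up to 50 uM. Enzyme activity was measured by fluorescence after electrophoretic separation of product from substrate, 1 h after compound addition, relative to DMSO.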

[8] = target: human Matrix Metalloproteinase-1 (MMP1), MMP1 (gene 4312) (UniProt P03956); assay: NVS_ENZ_hMMP1: NovaScreen (NVS) Enzymatic Assay for human Matrix Metalloproteinase-1 (MMP1) (AID 2283181)
Summary of the method: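 Cell-free fluorescent substrate assay of human MMP1, read after 1 h. A single 25 uM duplicate screen was followed by concentration series to a maximum of 50 uM for actives meeting threshold; inhibition analysed against DMSO baseline.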

[9] = target: human Protein Tyrosine Phosphatase Non-receptor Type 2 (PTPN2), PTPN2 (gene 5771) (UniProt P17706); assay: NVS_ENZ_hPTPN2: NovaScreen (NVS) Enzymatic Assay for human Protein Tyrosine Phosphatase Non-receptor Type 2 (PTPN2) (AID 2283207)
Summary of the method: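 Activity measured as fluorescence after mobility-shift separation of substrate and product, 1 h after compound. Duplicate single-point 25 uM primary testing, concentration series for actives; inhibition scored as signal loss relative to DMSO baseline.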

[10] = target: rat Adenylate Cyclase, Forskolin Stimulated, Adcy5 (gene 64532) (UniProt Q04400); assay: NVS_ENZ_rACFSKBinding: NovaScreen (NVS) Enzymatic Assay for rat Adenylate Cyclase, Forskolin Stimulated (AID 2283232)
rat Adenylate Cyclase, Forskolin Stimulated, Adcy5 (gene 64532), sequence (Q04400 whole entry, looked up): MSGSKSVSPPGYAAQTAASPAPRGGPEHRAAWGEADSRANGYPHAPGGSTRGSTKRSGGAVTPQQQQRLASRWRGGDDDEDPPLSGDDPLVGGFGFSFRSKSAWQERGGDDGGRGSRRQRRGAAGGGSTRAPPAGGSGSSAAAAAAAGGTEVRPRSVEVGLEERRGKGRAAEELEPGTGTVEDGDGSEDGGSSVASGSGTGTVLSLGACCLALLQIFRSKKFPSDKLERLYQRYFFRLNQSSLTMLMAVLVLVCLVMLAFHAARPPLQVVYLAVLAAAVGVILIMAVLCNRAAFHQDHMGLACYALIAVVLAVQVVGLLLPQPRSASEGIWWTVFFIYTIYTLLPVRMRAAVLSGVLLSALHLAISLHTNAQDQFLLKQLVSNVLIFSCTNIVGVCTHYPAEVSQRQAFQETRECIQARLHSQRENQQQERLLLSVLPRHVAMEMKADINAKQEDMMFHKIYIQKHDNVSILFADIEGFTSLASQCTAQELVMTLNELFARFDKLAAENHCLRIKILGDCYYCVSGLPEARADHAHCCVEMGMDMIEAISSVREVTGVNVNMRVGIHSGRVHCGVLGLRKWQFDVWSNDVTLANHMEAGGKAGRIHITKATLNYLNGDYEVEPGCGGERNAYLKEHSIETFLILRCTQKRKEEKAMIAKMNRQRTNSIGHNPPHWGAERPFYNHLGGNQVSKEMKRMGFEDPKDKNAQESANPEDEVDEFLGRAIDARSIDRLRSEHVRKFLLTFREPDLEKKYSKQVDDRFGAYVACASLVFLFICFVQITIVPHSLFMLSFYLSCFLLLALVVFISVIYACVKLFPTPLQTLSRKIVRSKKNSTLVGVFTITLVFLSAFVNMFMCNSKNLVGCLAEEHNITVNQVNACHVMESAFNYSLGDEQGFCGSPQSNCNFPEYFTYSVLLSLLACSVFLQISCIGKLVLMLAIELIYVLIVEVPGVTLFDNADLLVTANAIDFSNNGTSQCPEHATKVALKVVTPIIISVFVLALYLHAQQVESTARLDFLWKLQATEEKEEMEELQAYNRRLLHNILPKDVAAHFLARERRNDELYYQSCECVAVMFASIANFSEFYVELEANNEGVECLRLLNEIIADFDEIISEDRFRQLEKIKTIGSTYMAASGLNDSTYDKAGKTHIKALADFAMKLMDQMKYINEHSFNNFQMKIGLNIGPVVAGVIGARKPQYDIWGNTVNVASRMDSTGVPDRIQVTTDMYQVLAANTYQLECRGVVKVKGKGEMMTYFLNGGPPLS
Summary of the method: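 Chemicals were first tested at 25 uM in duplicate, then hits run as concentration series with top concentration 50 uM. Enzyme source was rat forebrain membranes; radiometric filter read-out after 1 h, referenced to DMSO.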

[11] = target: rat Acetylcholinesterase (AChE), Ache (gene 83817) (UniProt P37136); assay: NVS_ENZ_rAChE: NovaScreen (NVS) Enzymatic Assay for rat Acetylcholinesterase (AChE) (AID 2283233)
Summary of the method: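 Compounds first screened at 25 uM in duplicate, then those passing threshold tested in concentration series up to 50 uM, against AChE from rat brain membranes. Enzyme activity read by absorbance at 0.33 h; inhibition scored versus DMSO.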

[12] = target: rat Monoamine Oxidase, MAO-B, Peripheral (MAOBP), Maob (gene 25750) (UniProt P19643); assay: NVS_ENZ_rMAOBP: NovaScreen (NVS) Enzymatic Assay for rat Monoamine Oxidase, MAO-B, Peripheral (MAOBP) (AID 2283242)
rat Monoamine Oxidase, MAO-B, Peripheral (MAOBP), Maob (gene 25750), sequence (P19643 whole entry, looked up): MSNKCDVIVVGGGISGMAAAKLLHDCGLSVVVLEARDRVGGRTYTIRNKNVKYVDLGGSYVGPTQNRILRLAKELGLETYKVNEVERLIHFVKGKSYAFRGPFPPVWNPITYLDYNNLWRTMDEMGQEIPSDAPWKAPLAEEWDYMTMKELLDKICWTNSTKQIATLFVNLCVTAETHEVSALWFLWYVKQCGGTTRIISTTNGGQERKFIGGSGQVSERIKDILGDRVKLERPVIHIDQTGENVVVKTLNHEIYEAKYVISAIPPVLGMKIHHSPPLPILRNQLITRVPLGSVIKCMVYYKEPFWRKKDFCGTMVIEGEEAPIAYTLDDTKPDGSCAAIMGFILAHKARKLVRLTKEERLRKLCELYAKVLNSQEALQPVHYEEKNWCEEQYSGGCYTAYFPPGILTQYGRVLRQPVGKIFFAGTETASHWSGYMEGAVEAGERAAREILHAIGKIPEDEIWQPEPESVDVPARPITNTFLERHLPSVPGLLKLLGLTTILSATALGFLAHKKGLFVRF

[13] = target: human Neonicotinoid receptor (NNR), CHRNA2 (gene 1135) (UniProt Q15822); assay: NVS_LGIC_hNNR_NBungSens: NovaScreen (NVS) Ligand-Gated Ion Channel Assay for human Neonicotinoid receptor (NNR) (AID 2283313)
human Neonicotinoid receptor (NNR), CHRNA2 (gene 1135), sequence (Q15822 whole entry, looked up): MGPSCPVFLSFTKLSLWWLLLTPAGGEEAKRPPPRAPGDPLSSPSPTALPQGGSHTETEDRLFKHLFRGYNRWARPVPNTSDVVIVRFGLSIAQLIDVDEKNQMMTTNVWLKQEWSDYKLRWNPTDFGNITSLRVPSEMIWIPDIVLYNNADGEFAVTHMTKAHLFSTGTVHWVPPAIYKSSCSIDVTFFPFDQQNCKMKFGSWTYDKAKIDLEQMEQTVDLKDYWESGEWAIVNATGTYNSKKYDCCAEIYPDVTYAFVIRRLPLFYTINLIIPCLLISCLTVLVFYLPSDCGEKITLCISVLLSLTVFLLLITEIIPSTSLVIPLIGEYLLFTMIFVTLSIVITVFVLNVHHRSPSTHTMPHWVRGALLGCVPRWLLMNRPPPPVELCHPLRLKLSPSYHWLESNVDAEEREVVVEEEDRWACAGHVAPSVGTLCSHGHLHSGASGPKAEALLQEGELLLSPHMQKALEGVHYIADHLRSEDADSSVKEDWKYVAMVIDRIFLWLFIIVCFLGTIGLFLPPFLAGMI
Summary of the method: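 Compounds first screened in duplicate at 25 uM, then actives re-tested in single-replicate dose series up to 50 uM. Binding measured as displacement of specific radioligand from neuroblastoma membrane receptors after 2 h, scintillation read on filters.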

[14] = system: rat Monoamine Oxidase, MAO-A, Peripheral (MAOAP), gene 29253; assay: NVS_ENZ_rMAOAP: NovaScreen (NVS) Enzymatic Assay for rat Monoamine Oxidase, MAO-A, Peripheral (MAOAP) (AID 2283237)
Summary of the method: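 Scintillation counting tracked MAO-A activity in a cell-free rat liver mitochondrial membrane prep, read 1.17 hours after compound addition. Single-point duplicate testing at 25 uM preceded concentration-response follow-up; activity was fitted relative to DMSO.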

[15] = target: rat Monoamine Oxidase, MAO-B, Central (MAOBC), Maob (gene 25750) (UniProt P19643); assay: NVS_ENZ_rMAOBC: NovaScreen (NVS) Enzymatic Assay for rat Monoamine Oxidase, MAO-B, Central (MAOBC) (AID 2283238)
rat Monoamine Oxidase, MAO-B, Central (MAOBC), Maob (gene 25750), sequence (P19643 whole entry, looked up): as the sequence (P19643 whole entry, looked up) above
Summary of the method: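 Here MAO-B activity in rat brain preparations is quantified radiometrically, counts taken at 1.17 hours. Concentration-response runs reach 50 uM, with plate controls, and values are fitted as loss of signal from the DMSO baseline.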

[16] = system: rat Monoamine Oxidase, MAO-A, Central (MAOAC), gene 29253; assay: NVS_ENZ_rMAOAC: NovaScreen (NVS) Enzymatic Assay for rat Monoamine Oxidase, MAO-A, Central (MAOAC) (AID 2283243);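 further: potency refers to inhibition seen as signal drop below DMSO baseline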
Summary of the method: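 Single-concentration duplicate testing at 25 uM, then concentration-response for actives, in a lysate-based radiodetection MAO-A activity assay from rat brain. Enzyme activity measured 1.5 hours post-dosing; DMSO served as negative control and baseline.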

[17] = target: human AMP-activated Protein Kinase, alpha 1 (AMPKa1), PRKAA1 (gene 5562) (UniProt Q13131); assay: NVS_ENZ_hAMPKa1: NovaScreen (NVS) Enzymatic Assay for human AMP-activated Protein Kinase, alpha 1 (AMPKa1) (AID 2283130)
Summary of the method: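 Compounds were screened in duplicate at 25 uM, and those reaching ~30% inhibition were titrated up to 50 uM. The enzyme was recombinant human AMPKα1, and kinase turnover was read by fluorescence/mobility shift 1 h post-dosing as loss of signal versus DMSO.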

[18] = target: human Phosphatase and Tensin Homolog (PTEN), PTEN (gene 5728) (UniProt P60484); assay: NVS_ENZ_hPTEN: NovaScreen (NVS) Enzymatic Assay for human Phosphatase and Tensin Homolog (PTEN) (AID 2283203)
Summary of the method: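 Loss of fluorescent product signal after mobility-shift separation reports PTEN activity, recombinant human enzyme, 1 h after compound addition. Single 25 uM duplicate screen, then concentration-response on actives; DMSO baseline.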

[19] = CCTE_Harrill_HTTr_Apoptosis_PRF_DMEM_12hr: (Pilot) CCTE's 12-hour Apoptosis Assessment for the High-Throughput Transcriptomics (HTTr) Platform, in MCF-7 cells cultured in phenol red-free DMEM + 10% charcoal-stripped fetal bovine serum, Harrill Lab (AID 2283985; active means hit-call score of the fitted dose curve at least 0.9, where 1 is the maximum; inactive means score below 0.9)
Summary of the method: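 Caspase-3/7 activity by CellEvent Green high content imaging after 12 h compound exposure (eight concentrations) in MCF-7 grown in phenol red-free DMEM plus 10% charcoal-stripped serum; DMSO as baseline.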

[20] = target: human Ephrin type-B Receptor 2 (EphB2), EPHB2 (gene 2048) (UniProt P29323); assay: NVS_ENZ_hEphB2: NovaScreen (NVS) Enzymatic Assay for human Ephrin type-B Receptor 2 (EphB2) (AID 2283156)
Summary of the method: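 Compounds were first tested in duplicate at 25 uM, with hits rerun singly in concentration series up to 50 uM. Enzyme activity on fluorescent substrate was read at 1 h by mobility-shift separation, scored as signal loss relative to DMSO.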

[21] = target: human Tyrosine Protein Kinase Receptor Tie-2 (Tie2), TEK (gene 7010) (UniProt Q02763); assay: NVS_ENZ_hTie2: NovaScreen (NVS) Enzymatic Assay for human Tyrosine Protein Kinase Receptor Tie-2 (Tie2) (AID 2283225)
Summary of the method: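 Substrate and product were separated by mobility shift and detected by fluorescence after a 1-hour reaction with recombinant Tie2. Chemicals passing a 25 uM single-point screen were titrated to a maximum of 50 uM. Results were normalized to DMSO baseline.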

[22] = target: rat Neurotensin Receptor (NTS), Ntsr1 (gene 366274) (UniProt P20789); assay: NVS_GPCR_rNTS: NovaScreen (NVS) G Protein-Coupled Receptor Assay for rat Neurotensin Receptor (NTS) (AID 2283308)
Summary of the method: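 Single-point duplicates at 25 uM, then concentration series to 50 uM max for hits, measured radioligand displacement on rat forebrain membrane preparations. Bound label counted by filtration scintillation at 1 h; signal loss relative to DMSO fitted.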

## S=C(S)NCCNC(=S)S.[Mn+2].[S-]C([S-])=NCCN=C([S-])[S-].[Zn+2]
[1]
  outcome: inactive
Caspase-1 (Homo sapiens)
  outcome: inactive
[2]
  outcome: inactive
[3]
  outcome: inactive
[4]
  AC50: 3.99 µM (active) and 2.8 µM (active)
[5]
  AC50: 9.75 µM (active) and 926 nM (active) and 5.66 µM (active)
[6]
  AC50: 7.49 µM (active) and 1.15 µM (active)
[7]
  AC50: 11 µM (active) and 4.32 µM (active) and 18.9 µM (active)
[8]
  outcome: inactive
[9]
  AC50: 898 nM (active) and 519 nM (active)
[10]
  outcome: inactive
[11]
  outcome: inactive
[12]
  outcome: inactive
[13]
  outcome: inactive

## NCc1cccc(C2CCN(C(=O)c3ccc(C#Cc4ccccc4F)o3)CC2)c1
[1]
  AC50: 25 µM (active)
[10]
  outcome: inactive
[11]
  AC50: 11.3 µM (active)
[14]
  AC50: 3.57 µM (active)
[15]
  AC50: 11.2 µM (active)
[12]
  AC50: 38 µM (active)
[16]
  AC50: 1.72 µM (active)

## CCOC(=O)C(C)(C)Oc1ccc(Cl)cc1
[17]
  outcome: inactive
[4]
  outcome: inactive
[5]
  outcome: inactive
[18]
  outcome: inactive
[9]
  AC50: 218 nM (active)
[19]
  outcome: inactive

## Cc1[nH]nc2c1N=C(c1ccccc1Cl)c1cc([N+](=O)[O-])ccc1N2
[17]
  AC50: 17 µM (active)
[4]
  AC50: 7.02 nM (active)
[20]
  outcome: inactive
[5]
  AC50: 41.4 µM (active)
[21]
  outcome: inactive

## CNC(=O)[C@H]1O[C@@H](n2cnc3c(NCc4cc(Cl)ccc4OCc4cc(C)no4)ncnc32)[C@H](O)[C@@H]1N
[17]
  outcome: inactive
[5]
  outcome: inactive

## COc1cccc(-c2ccc(/C=C\CN3CCCCCC3)cc2Cl)c1
[17]
  AC50: 34.6 µM (active)
[15]
  AC50: 27.7 µM (active)
[12]
  AC50: 11.6 µM (active)
[13]
  AC50: 22.6 µM (active)

## O=C(O)c1ccccc1C(c1ccc(O)cc1)c1ccc(O)cc1
[17]
  outcome: inactive
[15]
  outcome: inactive

## COc1cc(S(=O)(=O)O)c(C)cc1N=Nc1c(O)ccc2cc(S(=O)(=O)O)ccc12
Caspase-1 (Homo sapiens)
  AC50: 25 µM (active)
[3]
  AC50: 6.73 µM (active)
[22]
  AC50: 16.8 µM (active)
[13]
  AC50: 16.7 µM (active)
